Results: PubChem BioAssay (NCI)
About 79,000 compounds went through this panel and 15% of them were active in at least one assay; those are over-represented in the sample as a whole. A number with no mark means an inactive call. Calls of active or inactive are those of the source. Rule as the data show it: active = growth inhibition above about 70%; inactive = the rest.

Assay: NCI Yeast Anticancer Drug Screen. Data for the wt2 strain (AID 169);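 also: 0% = growth of vehicle-treated yeast cultures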
Settings: S. cerevisiae wt2 strain growth inhibition, active compounds read high
Description: Growth inhibition of yeast strains with defined genetic alterations is measured as a screen for potential anti-cancer activity. Selected strains with alterations in DNA damage repair or cell cycle control were exposed to compounds and growth inhibition was measured relative to vehicle treated controls. The strain used in this assay is wt2

Compound: CCC(=O)N(c1ccccc1)C(C)CN1CCC(O)(c2cccc(C(F)(F)F)c2)CC1 (stereo not given)
- growth inhibition (at 1.2 µM): 0%
- growth inhibition (at 3.7 µM): 5%
- growth inhibition (at 11.0 µM): 16%
- growth inhibition (at 33.0 µM): 44%
- growth inhibition (at 100.0 µM): 96% (active)

Compound: ClCCn1c(CCl)nc2ccc(Cl)cc21
- growth inhibition (at 1.2 µM): -10%
- growth inhibition (at 3.7 µM): -13%
- growth inhibition (at 11.0 µM): 8%
- growth inhibition (at 33.0 µM): 77% (active)
- growth inhibition (at 100.0 µM): 98% (active)

Compound: CCCCOC(=O)CSSCC(=O)OCCCC
- growth inhibition (at 1.2 µM): -15%
- growth inhibition (at 3.7 µM): -1%
- growth inhibition (at 11.0 µM): 8%
- growth inhibition (at 33.0 µM): 70% (active)
- growth inhibition (at 100.0 µM): 98% (active)

Compound: Nc1ccc(CCl)cc1Cc1c(O)ccc2ccccc12
- growth inhibition (at 1.2 µM): 1%
- growth inhibition (at 3.7 µM): 6%
- growth inhibition (at 11.0 µM): 16%
- growth inhibition (at 33.0 µM): 23%
- growth inhibition (at 100.0 µM): 32%

Compound: O=C(CCc1ccccc1)ON1C(=S)C(c2ccccc2)(c2ccccc2)N=C1Sc1ccccc1
- growth inhibition (at 1.2 µM): 1%
- growth inhibition (at 3.7 µM): -4%
- growth inhibition (at 11.0 µM): 0%
- growth inhibition (at 33.0 µM): 14%
- growth inhibition (at 100.0 µM): 44%

Compound: O=C(NCCCCCN1CCC2(CCCCC2)CC1)C(C1CCCCC1)C1CCCCC1
- growth inhibition (at 1.2 µM): -1%
- growth inhibition (at 3.7 µM): 3%
- growth inhibition (at 11.0 µM): 45%
- growth inhibition (at 33.0 µM): 99% (active)
- growth inhibition (at 100.0 µM): 99% (active)

Compound: CCOC(=O)c1csc(Br)n1
- growth inhibition (at 1.2 µM): -2%
- growth inhibition (at 3.7 µM): -2%
- growth inhibition (at 11.0 µM): -2%
- growth inhibition (at 33.0 µM): -4%
- growth inhibition (at 100.0 µM): -4%

Compound: Cc1c2cc[n+](CCN3CCCCC3)cc2c(C)c2c1[nH]c1ccc(O)cc12
- growth inhibition (at 1.2 µM): 5%
- growth inhibition (at 3.7 µM): 4%
- growth inhibition (at 11.0 µM): 5%
- growth inhibition (at 33.0 µM): 12%
- growth inhibition (at 100.0 µM): 96% (active)
